Screening results (PubChem BioAssay)
Mot1-301 SUMO = yeast Mot1-301 growth rescue at high temperature, primary screen, SUMOylation pathway inhibitor project, S. cerevisiae, ATP luminescence, 38.5C | 1% of 320,000 active | growth rescue, % at 18.8 µM | S. cerevisiae Mot1-301 growth rescue; percent above DMSO median, 100 means doubled | AID 2716, 2010;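 active = every valid replicate shows activation above 250% relative to neutral control wells; inactive = the rest, any valid replicate at or below 250%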
N-glyco inh = increase of ERlucT glycosylation luciferase signal, primary screen, N-linked glycosylation inhibitor project, D54 ERlucT cells, luminescence, set 2 | D54 ERlucT glycosylation luciferase reporter, 24 h; percent of 100 nM tunicamycin response | reporter increase, % at 12.5 µM | 0.23% of 360,000 active;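 active = mean luciferase reporter signal, scaled so untreated is 0 and the glycosylation-blocking control 100, at or above a set limit in every replicate; inconclusive = mean reaches the limit but not every replicate does; inactive = mean below the limit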;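 also: luciferase carries N-glycosylation sites so blocking glycosylation raises the light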
NSD2 HMT inh = NSD2 histone methyltransferase inhibitors, primary screen, biochemical, AlphaScreen, single concentration, set 2; Histone-lysine N-methyltransferase NSD2 (Homo sapiens), O96028; NSD2 peptide methylation, 120 min; inhibition, % at 12.5 µM; 0.54% of 310,000 active; in the data active = inhibition above about 50%
Casp6 inh = human caspase-6 inhibitors, primary screen, biochemical, VEID-R110 fluorescence, single point, set 2 | P55212 | purified caspase-6, Z-VEID-R110 cleavage fluorescence | inhibition, % at 12.5 µM | 0.53% of 350,000 active | AID 686996, 2013;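 active = mean inhibition across replicates at least about 35%, with every replicate also reaching that limit, limit read from the data; inconclusive = only one of the two criteria met; inactive = neither criterion met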
Target sequence (P55212 24-179 limits assumed): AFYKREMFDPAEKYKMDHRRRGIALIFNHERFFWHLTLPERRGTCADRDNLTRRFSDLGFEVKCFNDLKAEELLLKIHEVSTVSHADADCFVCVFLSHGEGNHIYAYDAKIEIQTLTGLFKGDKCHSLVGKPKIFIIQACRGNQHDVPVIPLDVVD
Target sequence (P55212 194-293 limits assumed): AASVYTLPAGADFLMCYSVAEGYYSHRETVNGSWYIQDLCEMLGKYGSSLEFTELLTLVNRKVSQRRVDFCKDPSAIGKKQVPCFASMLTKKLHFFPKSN
ALR inh = inhibitors of human ALR sulfhydryl oxidase, primary screen, biochemical, H2O2 detection, HRP-luminol luminescence, single point; 3.8% of 290,000 active; inhibition, % (no concentration beside the values); purified ALR, DTT oxidation; AID 485317, 2010;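 active = mean replicate inhibition above about 79%, with every replicate also reaching it, limit read from the data; inconclusive = only one of the two criteria met; inactive = mean below limit and not every replicate reaching it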
Target sequence (P55789 whole entry, looked up): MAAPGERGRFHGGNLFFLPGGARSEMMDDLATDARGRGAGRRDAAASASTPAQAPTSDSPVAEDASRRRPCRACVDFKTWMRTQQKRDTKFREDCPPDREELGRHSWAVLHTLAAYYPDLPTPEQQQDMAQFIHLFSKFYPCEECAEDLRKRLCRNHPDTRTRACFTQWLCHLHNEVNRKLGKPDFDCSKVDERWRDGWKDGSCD
CDK5 p35 inh = inhibitors of human CDK5/p35 kinase, primary screen, biochemical, single concentration; Recombinant CDK5/p35, ADP-Glo luminescence, 60 min; inhibition, % at 10 µM; 0.01% of 330,000 active; AID 488839, 2010;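 active = highest replicate inhibition of at least 50% and at least 75% of replicates reaching 50%; inconclusive = only one of the two criteria met; inactive = both criteria failed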
Numbers stand for hits. This is a sample that favours compounds with a hit; in the whole collection about 3.9% have one here.

Results for Cc1ccccc1CN(C)C(=O)COC(=O)CSc1ccc([N+](=O)[O-])cc1 ?
Mot1-301 SUMO: inactive; N-glyco inh: inactive; NSD2 HMT inh: inactive; Casp6 inh: 71; ALR inh: 99; CDK5 p35 inh: inactive

Results for Cc1ccc(Sc2ccc(S(=O)(=O)Nc3ccc(C(=O)O)cc3)cc2)cc1C ?
Mot1-301 SUMO: inactive; N-glyco inh: inactive; NSD2 HMT inh: inactive; Casp6 inh: inactive; ALR inh: 98; CDK5 p35 inh: inactive

Results for CC(C)c1ccc(NC2CCCN(C(=O)CCc3cnn(C)c3)C2)cc1 (centres undefined) ?
Mot1-301 SUMO: inactive; N-glyco inh: inactive; NSD2 HMT inh: inactive; Casp6 inh: inactive; ALR inh: 98; CDK5 p35 inh: inactive

What do the screens show for `Cc1nn(-c2ccccc2)c(N)c1N=Nc1ccccc1`?
Mot1-301 SUMO: inactive; N-glyco inh: inactive; NSD2 HMT inh: inactive; Casp6 inh: inactive; ALR inh: inactive; CDK5 p35 inh: inactive

How did Cc1cc(=O)[nH]c(N/N=C/C2=C(N3CCOCC3)C(=C\c3ccc(Cl)cc3)/CC2)n1 do in these assays?
Mot1-301 SUMO: inactive; N-glyco inh: inactive; NSD2 HMT inh: inactive; Casp6 inh: inactive; ALR inh: 98; CDK5 p35 inh: inactive

What do the screens show for `C[C@@H](O)C#Cc1ccc([C@@H]2[C@H]3CN(C(=O)c4ccc(F)cc4)CCCCN3[C@H]2CO)cc1`?
Casp6 inh: inactive

Results for O=C(Nc1cc2c(oc1=O)CCCC2=O)c1cccc(Cl)c1 ?
Mot1-301 SUMO: inactive; N-glyco inh: inactive; ALR inh: inactive; CDK5 p35 inh: inactive

How did CC/C(=C(/CC)c1ccc(O)cc1)c1ccc(O)cc1 do in these assays?
Mot1-301 SUMO: inactive; N-glyco inh: inactive; Casp6 inh: inactive; ALR inh: 99.0; CDK5 p35 inh: inactive

How did c1ccc(CN2CCC(=NNc3nc4ccccc4[nH]3)CC2)cc1 do in these assays?
Mot1-301 SUMO: inactive; N-glyco inh: inactive; NSD2 HMT inh: inactive; Casp6 inh: inactive; ALR inh: 99.1; CDK5 p35 inh: inactive

What do the screens show for `NC(=O)c1sc(=S)n2c1[nH]c(=O)c1sccc12`?
Mot1-301 SUMO: 730; N-glyco inh: inactive; NSD2 HMT inh: inactive; Casp6 inh: inactive; CDK5 p35 inh: inactive

How did CCCC(=O)Nc1ccc2c(c1)C(=O)N(C)[C@H]1CC[C@@H](CC(=O)NC3CCCC3)O[C@H]1CO2 do in these assays?
Casp6 inh: inactive

Results for Cc1nc2ccc(S(=O)(=O)NC(C(=O)Nc3nc4ccc(Cl)cc4s3)C(C)C)cc2s1 (centres undefined) ?
Mot1-301 SUMO: inactive; N-glyco inh: inactive; Casp6 inh: inactive; ALR inh: inactive; CDK5 p35 inh: inactive

Results for O=C1CSc2ccc(S(=O)(=O)NCc3ccccc3Cl)cc2N1 ?
Mot1-301 SUMO: inactive; N-glyco inh: inactive; NSD2 HMT inh: inactive; Casp6 inh: inactive; ALR inh: inactive; CDK5 p35 inh: inactive

Results for O=C(CNC(=O)c1ccccc1F)OCc1csc(-c2ccccc2)n1 ?
Mot1-301 SUMO: inactive; N-glyco inh: inactive; NSD2 HMT inh: inactive; Casp6 inh: inactive; ALR inh: 99; CDK5 p35 inh: inactive

Results for N=C(N)c1ccc(O)cc1 ?
Mot1-301 SUMO: inactive; N-glyco inh: inactive; NSD2 HMT inh: inactive; Casp6 inh: inactive; ALR inh: inactive; CDK5 p35 inh: inactive

What do the screens show for `Cc1c(NC(=S)N/N=C/c2ccc(O)cc2)c(=O)n(-c2ccccc2)n1C`?
Mot1-301 SUMO: inactive; N-glyco inh: inactive; NSD2 HMT inh: inactive; ALR inh: 99.2; CDK5 p35 inh: inactive

How did CC(Sc1nnc(N)s1)C(=O)c1c(N)n(C)c(=O)n(C)c1=O (centres undefined) do in these assays?
N-glyco inh: inactive; NSD2 HMT inh: inactive; Casp6 inh: inactive; CDK5 p35 inh: inactive

Results for CO[C@@H]1CN(C)C(=O)c2ccc(NS(C)(=O)=O)cc2OC[C@@H](C)N(C(=O)C2CCC2)C[C@@H]1C ?
Casp6 inh: inactive

What do the screens show for `CC(=O)N[C@@H]1CC[C@H](CCNC(=O)C2CCC2)O[C@H]1CO`?
Casp6 inh: inactive

Results for CC(=O)Nc1ccc(S(=O)(=O)N2CCN=C2SCc2cccnc2)cc1 ?
Mot1-301 SUMO: inactive; N-glyco inh: inactive; Casp6 inh: inactive; ALR inh: 98; CDK5 p35 inh: inactive

What do the screens show for `Cc1nn2c(NCCCN(C)C)c3c(nc2c1-c1ccccc1)CCCC3`?
Mot1-301 SUMO: inactive; N-glyco inh: inactive; NSD2 HMT inh: inactive; Casp6 inh: inactive; ALR inh: 97; CDK5 p35 inh: inactive

Results for Cc1ccc(NC(=O)CSc2nnc(CNC(=O)c3c(F)cccc3Cl)o2)cc1 ?
Mot1-301 SUMO: inactive; N-glyco inh: inactive; NSD2 HMT inh: inactive; ALR inh: 98.4; CDK5 p35 inh: inactive

What do the screens show for `Nc1cc([N+](=O)[O-])ccc1N1C(=O)CCCC1=O`?
Mot1-301 SUMO: inactive; N-glyco inh: inactive; NSD2 HMT inh: inactive; Casp6 inh: 40.4; ALR inh: inactive; CDK5 p35 inh: inactive

What do the screens show for `ClCc1nc2ccccc2c2ccccc12`?
Mot1-301 SUMO: inactive; N-glyco inh: 63.0; NSD2 HMT inh: inactive; Casp6 inh: inactive; ALR inh: inactive; CDK5 p35 inh: inactive

What do the screens show for `O=C(CSc1ccc2c(c1)OCCO2)Nc1ccc(Br)cn1`?
Mot1-301 SUMO: inactive; N-glyco inh: inactive; NSD2 HMT inh: inactive; Casp6 inh: inactive; ALR inh: inactive; CDK5 p35 inh: inactive

Results for CCc1c(C)[nH]n(-c2nc(-c3cccc([N+](=O)[O-])c3)cs2)c1=O ?
Mot1-301 SUMO: inactive; N-glyco inh: inactive; NSD2 HMT inh: inactive; Casp6 inh: inactive; ALR inh: inactive; CDK5 p35 inh: inactive

Results for C[C@H]1CN([C@@H](C)CO)C(=O)c2cc(NS(=O)(=O)c3ccc(Cl)cc3)ccc2O[C@H]1CN(C)S(=O)(=O)c1cn(C)cn1 ?
Casp6 inh: inactive

What do the screens show for `O=C(CCCCCNC(=O)N1CCn2c1nc1ccccc12)N[C@H](C(=O)O)c1ccccc1`?
Mot1-301 SUMO: inactive; N-glyco inh: inactive; Casp6 inh: inactive; ALR inh: inactive; CDK5 p35 inh: inactive

What do the screens show for `O=C1OC(c2ccc(Cl)cc2)/C(=C(/O)c2ccccc2)C1=O` (centres undefined)?
Mot1-301 SUMO: inactive; N-glyco inh: inactive; NSD2 HMT inh: inactive; ALR inh: 97.2; CDK5 p35 inh: inactive
